# High-throughput results: PubChem BioAssay, National Center for Advancing Translational Sciences (NCATS)
# CHX counter – counter-screen hit for Shiga toxin inhibitors, cycloheximide. max response, %. cell reporter, cycloheximide protein synthesis inhibition counterscreen. hit rate 12% among 300,000; in the data active means max response mostly above about 13%, no sharp cut-off; inactive means mostly below about 14%; further: read at 38.3 µM for the half of the compounds with a filed dose
# Marburg entry inh – inhibitors of Marburg virus binding or cell entry; Marburg virus pseudotyped entry inhibition, cell reporter; Potency, µM (highest dose often 37.8 µM), hits mostly inhibitors; hit rate 1.8% among 300,000; calls by dose curve; tested in HEK293 cells
# Shiga inhibitor – Shiga toxin inhibition | Vero cells, Shiga toxin protein synthesis inhibition reporter | inhibition, % at 38.7 µM | hit rate 9.2% among 290,000; in the data active means inhibition mostly above about 28%, no sharp cut-off; inactive means mostly below about 43%
# Lassa entry inh – Lassa virus entry inhibition; Lassa virus pseudotype entry inhibition, cell reporter; Potency, µM (top dose mostly 37.9 µM), most hits filed as inhibitors; hit rate 1.2% among 300,000; AID 540256; calls by dose curve; tested in HEK293 cells; further: nearly all actives have a fitted effect of over 50% in size
# A number is an active result; i = inactive; ? = inconclusive; nt = no result given. Compounds with a hit are over-represented: about 12% of the library has one in this group of screens.
SMILES,CHX counter,Marburg entry inh,Shiga inhibitor,Lassa entry inh
O=C1CCN(c2ncccc2[N+](=O)[O-])CC1,i,i,i,i
CCCCn1c(N)c(N(CC(C)C)C(=O)c2oc3c(Cl)cccc3c2C)c(=O)[nH]c1=O,nt,i,nt,i
CCOC(=O)C1=C(COC(=O)CNC(=O)c2ccc(C)cc2)NC(=O)NC1C (stereo not drawn),i,nt,i,nt
CCN(CC)C(=O)C1CC(c2ccc(OC)cc2)=NO1 (stereo not drawn),40,i,82,i
O=C(N/N=C/c1ccccc1[N+](=O)[O-])c1ccc2nc[nH]c2c1,18,?,i,i
CC(=O)c1cccc(NC(=O)CSc2nc3c(=O)n(C)c(=O)n(C)c3n2C)c1,nt,nt,nt,i
Cc1cccc(OCCn2cc(/C=N/NC(=O)c3ccncc3)c3ccccc32)c1,11,?,28,?
CS(=O)(=O)n1nc(-c2ccc(Cl)cc2)nc1SCc1ccccc1,39.2,i,73.1,?
c1ccc(-c2nc(NCCCn3ccnc3)c3ccccc3n2)cc1,i,?,i,?
O=C(Nc1nc(-c2ccc(F)cc2)cs1)C1CCCO1 (stereo not drawn),42,i,104,?
CCc1ccc(-c2cn(-c3nc(C)cc(C)n3)c(=N)o2)cc1,23,?,i,16µM
COc1cccc(NC(=O)CNS(=O)(=O)c2ccc(Cl)cc2)c1,i,i,i,?
CCOC(=O)CC(=O)CSc1nc(-c2cccnc2)ccc1C#N,14,i,i,i
Cc1cc(-c2ccc(C(C)C)c(S(=O)(=O)N3CCN(c4ccccn4)CC3)c2)on1,i,nt,i,nt
CCOC(=O)C1CCCN(C(=O)CCc2nnc(-c3ccc(C(C)=O)s3)o2)C1 (stereo not drawn),62.6,nt,108.5,nt
COc1ccc(-c2noc(-c3ccc4c(c3)OCO4)n2)cc1,14.1,?,i,i
CCn1ccc2cc(S(=O)(=O)N3CCC(C(=O)NCc4ccc(OC(C)C)cc4)CC3)ccc21,nt,nt,nt,i
O=C1NC2(CCCCC2)C(=O)N1c1ccccc1,i,i,i,?
COc1ccc(-c2cc(-c3ccccc3)n3ncnc3n2)cc1,i,?,i,i
COCCn1c(SCC(=O)NC(C)c2ccccc2)nc2ccccc21 (stereo not drawn),i,i,i,i
O=C(c1cccs1)N(C(=O)c1cccs1)c1ccc(Br)cn1,37,?,i,?
Cc1ccccc1NC(=O)COC(=O)c1ccc2c(c1)OCCO2,nt,i,nt,i
O=C(Nc1ccc(Br)cc1Cl)c1cnccn1,19,i,i,i
Cc1cc(C=C2C(=O)NC(=S)NC2=O)c(C)n1-c1ccc2c(c1)OCO2,39,i,24,i
O=c1[nH]n(Cc2ccccc2)c(=O)c2ccccc12,26.2,i,i,i
SMILES,CHX counter,Marburg entry inh,Shiga inhibitor,Lassa entry inh
COc1ccc(NC(=O)Nc2cccs2)cn1,9.5,i,i,i
O=c1[nH]c(=S)[nH]c(O)c1N=Nc1ccc(-c2ccccc2)cc1[N+](=O)[O-],16.7,nt,58.0,nt
COc1ccc(C2=NN(C(=O)c3ccncc3)C(c3ccccc3O)C2)cc1 (stereo not drawn),i,?,i,nt
COc1ccc(OC)c(CCNC(=O)CCc2nnc3ccc(N4CCOCC4)nn23)c1,i,nt,i,nt
COc1ccc(Nc2ncnc3ccccc23)c(OC)c1,i,i,i,i
Cc1ccc(NC(=O)C(Nc2ccccc2)c2ccccc2)cc1 (stereo not drawn),i,i,i,i
COc1cccc(/C=N/NC(=O)CSc2ccccc2C)c1O,i,?,37.4,?
